Test results as given in PubChem BioAssay AID1159606 (Sanford-Burnham Center for Chemical Genomics, 2016).
The whole screen tested about 360,000 compounds, of which about 7,300 (2%) were called active. This is one part of a sample in which actives are shown more often than they occur. No stated cut-off is given here; in the data, active means inhibition above about 50%; inactive means the rest.

Assay: inhibitors of TWEAK-Fn14 signaling, primary screen, luciferase reporter cells, uHTS (AID 1159606)
Details: TWEAK-stimulated Fn14 reporter cells, luciferase luminescence, 8 h; at 10 µM; hits give high values

Q: With `Cc1cc2ccccn2c1C(C[N+](=O)[O-])c1c(F)cccc1Cl` (stereo not given) as the compound, how does the inhibition read?
A: Its inhibition is 102% (active).

Q: Which inhibition does the source give for `CN(C)C(=O)Oc1cc(=O)n2c3c(cccc13)CCC2` here?
A: The inhibition was 30.3% (inactive).

Q: With `CC(C)c1ccc(O)c(CN2CCN(c3ccccc3)CC2)c1` as the compound, how does the inhibition read?
A: The inhibition was 4.05% (inactive).

Q: For `COC1C(O)C(C)OC(OC2CCC3(C=O)C(CCC4C3CCC3(C)C(C5=CC(=O)OC5)CCC43O)C2)C1O` (stereo not given), which inhibition is on record?
A: The inhibition was 80.6% (active).

Q: With `Cc1ncoc1C(=O)NCC1=C(c2cccc3ccccc23)C[C@@H]2CC[C@H]1N2Cc1ccco1` as the compound, how does the inhibition read?
A: The inhibition was -0.7% (inactive).

Q: Which inhibition does the source give for `Cc1cc(C(=O)OCC(=O)Nc2c(F)cccc2F)c(C)n1C1CC1` here?
A: The inhibition was 4.53% (inactive).

Q: With `N#CC1=C(N)Oc2c(c(=O)oc3ccccc23)C1c1ccccc1OC(=O)c1cccs1` (stereo not given) as the compound, how does the inhibition read?
A: The inhibition was 51.3% (active).

Q: With `C/C(=N/O)c1ccc2ccc3ccccc3c2c1` as the compound, how does the inhibition read?
A: The inhibition was 2.22% (inactive).

Q: Which inhibition does the source give for `COc1ccc2[nH]c3c(c2c1)CCN[C@H]3C` here?
A: The inhibition was 75.7% (active).

Q: For `O=c1[nH]c2ccccc2n1C1CCN(C(c2ccnc3ccccc23)c2nnnn2Cc2ccccc2)CC1` (stereo not given), which inhibition is on record?
A: Its inhibition is 27.5% (inactive).

Q: Which inhibition does the source give for `O=c1[nH]c(=O)n(-c2ccc(F)cc2)c(O)c1C=NCCN1CCCCC1` here?
A: The inhibition was 6.59% (inactive).

Q: Which inhibition does the source give for `COC(=O)C1=C(c2ccc3ccccc3c2)C[C@@H]2CC[C@H]1N2C(=O)NCCO` here?
A: Its inhibition is 6.86% (inactive).

Q: With `CC(=O)c1ccc(OC(NC(=O)Cc2ccccc2)C(Cl)(Cl)Cl)cc1` (stereo not given) as the compound, how does the inhibition read?
A: The inhibition was -4.23% (inactive).

Q: With `COc1ccc2c(c1)NP(=S)(c1ccccc1)N2` (stereo not given) as the compound, how does the inhibition read?
A: Its inhibition is -0.5% (inactive).

Q: Which inhibition does the source give for `CN(C)c1ccc(/C=C2\CC3C4CC=C5CC(O)CCC5(C)C4CCC3(C)C2=O)cc1` (stereo not given) here?
A: Its inhibition is -57.2% (inactive).

Q: With `C[C@]12CCC3C(CC[C@H]4[C@H](O)[C@H](O)CC[C@]34C)C1CC[C@@H]2O` (stereo not given in full) as the compound, how does the inhibition read?
A: Its inhibition is -13.2% (inactive).

Q: For `O=C1NC(=O)C(C/C=C/c2ccccc2)C(=O)N1`, which inhibition is on record?
A: Its inhibition is 0.48% (inactive).

Q: Which inhibition does the source give for `CCNc1nc2[nH]c(=O)c3c(c2s1)OC(N)=C(C#N)C3c1cccs1` (stereo not given) here?
A: The inhibition was 19.6% (inactive).

Q: Which inhibition does the source give for `O=C(NC1CCCCC1)N1Cc2cc(N3CCCCC3)ccc2-n2nncc2C1` here?
A: Its inhibition is -46.7% (inactive).

Q: Which inhibition does the source give for `Cc1ccc2c(c1)=C/C(=C\c1c(O)[nH]c(=O)[nH]c1=O)C(=O)N=2` here?
A: Its inhibition is -3.63% (inactive).

Q: Which inhibition does the source give for `OC1/C(=C/c2ccc(C(F)(F)F)cc2)N2CCC1CC2` (stereo not given) here?
A: Its inhibition is -3% (inactive).

Q: Which inhibition does the source give for `CN1CCN(Cc2ccccc2C(F)(F)F)CC1` here?
A: The inhibition was 0.88% (inactive).

Q: Which inhibition does the source give for `Cc1cc(N2C(=O)C3CCCN3C2c2ccc(Cl)c(Cl)c2)no1` (stereo not given) here?
A: The inhibition was -3.31% (inactive).

Q: For `COC(=O)C1=C(c2ccc(OCc3ccccc3)cc2)C[C@@H]2CC[C@H]1N2C(=O)NCc1cccc(F)c1`, which inhibition is on record?
A: Its inhibition is 37.4% (inactive).

Q: For `COc1ccccc1OC(=O)c1ccc(C)c(S(=O)(=O)N2CCOCC2)c1`, which inhibition is on record?
A: The inhibition was 5.54% (inactive).

Q: Which inhibition does the source give for `CC(=O)OC1C2(CC3N4C(=O)C5(CO)SSC4(CC31O)C(=O)N5C)OC(C)C(C)(C)C2=O` (stereo not given) here?
A: Its inhibition is 107% (active).

Q: For `COc1ccc(C2C=C(C)Oc3c2c(=O)oc2ccccc32)cc1OC` (stereo not given), which inhibition is on record?
A: The inhibition was 1.69% (inactive).

Q: With `CCCn1c(C(=O)c2ccccc2OC)nc2ccccc21` as the compound, how does the inhibition read?
A: The inhibition was -3.91% (inactive).

Q: Which inhibition does the source give for `COc1ccccc1N1CCN(C(CNC(=O)Oc2ccccc2)c2cccnc2)CC1` (stereo not given) here?
A: The inhibition was 3.6% (inactive).

Q: For `CCC(=O)OC(Cc1ccccc1)(c1ccccc1)C(C)CN(C)C` (stereo not given), which inhibition is on record?
A: Its inhibition is 3.52% (inactive).

Q: For `COC(=O)CN(CCCl)P1(=O)OCCCN1CCCl` (stereo not given), which inhibition is on record?
A: Its inhibition is -6.99% (inactive).

Q: For `COc1cccc(-c2nc3ccc(N4CCN(C)CC4)cc3[nH]2)c1`, which inhibition is on record?
A: The inhibition was -27.5% (inactive).

Q: With `CCC/C(=N\O)c1c[nH]c2ccccc12` as the compound, how does the inhibition read?
A: Its inhibition is -11.5% (inactive).

Q: For `COCc1cc(OC(=O)N(C)C)nc(-c2ccc(C)c(Cl)c2)n1`, which inhibition is on record?
A: The inhibition was 6.49% (inactive).

Q: With `COC(=O)C1=C(c2ccc(F)cc2F)C[C@@H]2CC[C@H]1N2C(=O)NC1CC1` as the compound, how does the inhibition read?
A: Its inhibition is 10.7% (inactive).

Q: With `CC(=CCOc1ccc2ccc(=O)oc2c1)C1=CC(=O)C(C)(C)O1` as the compound, how does the inhibition read?
A: Its inhibition is 70.4% (active).

Q: For `C[C@H]1CN([C@@H](C)CO)C(=O)CCCn2nncc2CO[C@H]1CN(C)C(=O)Oc1cccc2ccccc12`, which inhibition is on record?
A: The inhibition was 9.18% (inactive).

Q: With `O=C1NC(=O)N(CCc2ccc(F)cc2)C(=O)/C1=C/C=C/c1ccccc1` as the compound, how does the inhibition read?
A: Its inhibition is 79.4% (active).

Q: For `CCN1CC2C3CCC(C)(O3)C2C1` (stereo not given), which inhibition is on record?
A: The inhibition was 2.33% (inactive).

Q: Which inhibition does the source give for `CCN1CCN(c2nc3c(c(=O)[nH]2)CCC3)CC1` here?
A: The inhibition was 14.3% (inactive).

Q: For `CN1CCN(/N=C/c2c[nH]c3ccccc23)CC1`, which inhibition is on record?
A: Its inhibition is 4.46% (inactive).

Q: For `CN(C)C(=O)NC(O)C(Cl)(Cl)Cl` (stereo not given), which inhibition is on record?
A: The inhibition was 5.54% (inactive).

Q: Which inhibition does the source give for `CCN(CC)C(=O)Oc1ccc(NC(=O)N2CCOCC2)cc1` here?
A: Its inhibition is 12.2% (inactive).

Q: With `O=Cc1cn(Cc2ccc(F)cc2Cl)c2ccccc12` as the compound, how does the inhibition read?
A: The inhibition was 56.5% (active).

Q: With `CCOC(=O)[C@]12Cc3ccccc3[C@H]1N(C1CCCCC1)C(=O)c1cc(OC)ccc12` as the compound, how does the inhibition read?
A: Its inhibition is 42.5% (inactive).

Q: Which inhibition does the source give for `COC1=CC=C2[C@H]3Cc4ccc(OC)c5c4[C@@]2(CCN3C)C1O5` (stereo not given in full) here?
A: Its inhibition is -16% (inactive).

Q: Which inhibition does the source give for `C[C@]12CC[C@H](O)C[C@H]1CC[C@@H]1C2CC[C@]2(C)[C@@H](C3=CC(=O)OC3)[C@@H](O)C[C@]12O` (stereo not given in full) here?
A: Its inhibition is 56.4% (active).

Q: Which inhibition does the source give for `CCOC(=O)C1=C(C)OC(N)=C(C(=O)OC)C12C(=O)Nc1ccc(Br)cc12` (stereo not given) here?
A: Its inhibition is -9.87% (inactive).

Q: For `CC1C(=O)OC2CCN3CC=C(COC(=O)C(C)(O)C1(C)O)C23` (stereo not given), which inhibition is on record?
A: The inhibition was -18.7% (inactive).

Q: For `O=C1NC(=O)C(CCOc2ccccc2)(CCc2ccccc2)C(=O)N1`, which inhibition is on record?
A: The inhibition was -21.8% (inactive).

Q: With `CC(=NCc1ccc2c(c1)OCO2)c1c(O)[nH]c(=O)[nH]c1=O` as the compound, how does the inhibition read?
A: Its inhibition is -1.24% (inactive).

Q: Which inhibition does the source give for `Cc1cccc(-n2c(O)c(C=NC34CN5CN(CN(C5)C3)C4)c(=O)[nH]c2=O)c1` here?
A: Its inhibition is -1.26% (inactive).

Q: With `Nc1ccc(Cc2ccc(N)c(Cl)c2)cc1Cl` as the compound, how does the inhibition read?
A: The inhibition was 7.24% (inactive).

Q: For `CC[N+]1(C)CCCC(OC(=O)C(O)(c2ccccc2)c2ccccc2)C1` (stereo not given), which inhibition is on record?
A: Its inhibition is -7.55% (inactive).

Q: For `C[C@]12CCC3C(CC[C@H]4[C@H](O)[C@H](O)CC[C@]34C)C1CCC2=O` (stereo not given in full), which inhibition is on record?
A: Its inhibition is 96.5% (active).

Q: With `CN(C)CC1Oc2ccccc2OC1(O)c1ccccc1` (stereo not given) as the compound, how does the inhibition read?
A: The inhibition was 79.6% (active).

Q: For `C[C@]12CC[C@H](O)CC1=C([N+](=O)[O-])CC1C2CC[C@@]2(C)C1CC[C@@H]2O` (stereo not given in full), which inhibition is on record?
A: The inhibition was 1.49% (inactive).

Q: Which inhibition does the source give for `Fc1cccc(F)c1CN1CCN(Cc2c(F)cccc2F)CC1` here?
A: The inhibition was 92.7% (active).

Q: With `CCCCCCCCCCCCn1ccc(=N)cc1` as the compound, how does the inhibition read?
A: The inhibition was 74% (active).

Q: With `CCOP(=O)(OCC)C(O)c1ccc(OC)cc1OC` (stereo not given) as the compound, how does the inhibition read?
A: The inhibition was 3.38% (inactive).

Q: Which inhibition does the source give for `Cc1ccc(P(=S)(c2ccc(C)o2)N2CCOCC2)o1` here?
A: Its inhibition is 73.2% (active).

Q: For `Cc1cccc(-n2c(C)nc3cc(C(=O)N4CCC5(CC4)OCCO5)ccc32)c1`, which inhibition is on record?
A: Its inhibition is -8.93% (inactive).

Q: With `CC12CCC(O)CC1CCC1C2CCC2(C)C(C(=O)CC(O)C(F)(F)F)CCC12` (stereo not given) as the compound, how does the inhibition read?
A: The inhibition was -91.4% (inactive).

Q: Which inhibition does the source give for `c1cc2c(cc1[C@H]1OC[C@H]3[C@@H]1CO[C@@H]3c1ccc3c(c1)OCO3)OCO2` here?
A: The inhibition was -20.1% (inactive).

Q: Which inhibition does the source give for `NC(=O)Nc1cccc(C(F)(F)F)c1` here?
A: The inhibition was -2.53% (inactive).

Q: For `Cc1ccc(N(C)C(=O)Oc2cccc3ccc(C)nc23)cc1`, which inhibition is on record?
A: The inhibition was -2.35% (inactive).

Q: Which inhibition does the source give for `COc1ccccc1C1=NCc2nnc(CSC)n2-c2ccc(Cl)cc21` here?
A: Its inhibition is 12.6% (inactive).

Q: With `Cc1cccc(NC(=O)N2CC3CC(C2)c2cccc(=O)n2C3)c1` (stereo not given) as the compound, how does the inhibition read?
A: The inhibition was 3.66% (inactive).

Q: For `CCOc1ccc(C2SCC(=O)Nc3c2c(C)nn3C2CCOC(C)(C)C2)cc1` (stereo not given), which inhibition is on record?
A: Its inhibition is 7.72% (inactive).

Q: For `CCN(N=Nc1nonc1OC)c1nonc1OC`, which inhibition is on record?
A: The inhibition was -11.1% (inactive).

Q: Which inhibition does the source give for `CNC(=O)O/N=C(\N)Cc1csc2ccccc12` here?
A: Its inhibition is 16.5% (inactive).

Q: For `CCOC(=O)[C@]12Cc3cc(OC)ccc3[C@H]1N(C(C)C)C(=O)c1ccccc12`, which inhibition is on record?
A: Its inhibition is 25.1% (inactive).

Q: With `CCC(C)(O)C(=O)OC1C(=O)OC2CC3C(C)=CC(=O)C(O)C3(C)C3C4(O)OCC23C1C(C)C4O` (stereo not given) as the compound, how does the inhibition read?
A: Its inhibition is 99.5% (active).

Q: With `O=C(NCC1=C(c2ccc3ccccc3c2)C[C@@H]2CC[C@H]1N2Cc1ccco1)c1cccs1` as the compound, how does the inhibition read?
A: Its inhibition is -11.2% (inactive).

Q: For `CSc1nc2ccc(C)cc2c(=O)n1-c1cccnc1`, which inhibition is on record?
A: The inhibition was 0.75% (inactive).
